Screening results: PubChem BioAssay, National Center for Advancing Translational Sciences (NCATS)
Sampled rows, rich in hits. Any-hit rate of the full collection: about 19%.
IL-1B inflam inh = blocks inflammasome-driven IL-1 beta release | THP-1 LPS/ATP IL-1B secretion, AlphaLISA, 16 h; stronger effect = lower value | activity change, % at 57.5 µM | 360,000 compounds, 4.7% hits | AID 743279; in the data active means activity change below about -50%; inconclusive means mostly about -30% to -49%
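THP-1 cells pretreated 1 hr with compounds (up to 57.5 uM final), then stimulated with LPS (250 ng/mL final) plus ATP (1.25 mM final); secreted IL-1B measured by AlphaLISA after 16 hr, decreased signal indicating inhibition.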
TDP1 cell noCPT = qHTS for Inhibitors of human tyrosyl-DNA phosphodiesterase 1 (TDP1): qHTS in cells in absence of CPT. AID 686978, 2013. Potency, µM (highest dose often 46.2 µM), without a hit: at the highest dose activity change, negative = growth inhibition, most hits filed as inhibitors. DT40 Tdp1-/- hTDP1 cells, no CPT, ATP luminescence, 48 h. 420,000 compounds, 15% hits; further: potency means the concentration at half of the fitted maximal effect; nearly all actives have a fitted effect of over 55% in size
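DT40 Tdp1-/-;hTDP1 cells, no CPT (DMSO vehicle only), 400 cells/well; compounds pin-transferred; ≥48 hr, 37 °C; CellTiter-Glo 30 min RT dark, luminescence read.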
ELG1 repair inh = blocks ELG1-dependent DNA repair in HEK293T cells; HEK293T ELG1-luciferase reporter, luminescence, 16 h; DNA damage induced by 5-fluorouridine; Potency, µM (top dose mostly 46.1 µM), inactives show top-dose activity change, negative = inhibition, hits mostly inhibitors; 330,000 compounds, 2.3% hits; further: potency means the concentration at half of the fitted maximal effect; nearly all actives have a fitted effect of over 55% in size
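Reporter activity after DNA damage by 5-fluorouridine is monitored. Compound-treated cells incubate 16 hr at 37 °C, then ONE-Glo is added for 30 min before luminescence reading.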
TDP1 cell CPT = DT40-hTDP1 cell growth loss with CPT; chicken DT40 Tdp1-/-;hTDP1 cells + 20 nM CPT, ATP luminescence, 48 h; Potency, µM (titrated, usually from 46.2 µM), for the others: top-dose activity change, negative = growth inhibition, most hits filed as inhibitors; 420,000 compounds, 12% hits; AID 686979; further: potency means the concentration at half of the fitted maximal effect; nearly all actives have a fitted effect of over 55% in size
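Chicken DT40 Tdp1-/- cells stably complemented with human TDP1 were seeded at 400 cells/well in medium containing 20 nM camptothecin, exposed to pin-transferred compounds, and grown at 37 °C for at least 48 hr. Viability was read as ATP luminescence.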
HT1080 IDH1KD tx = toxicity to HT-1080 IDH1 knockdown cells (counter line); 360,000 compounds, 2% hits; Potency, µM (doses to about 46.1 µM), for inactives: at the top dose activity, negative = toxicity, hits mostly cytotoxic; HT-1080 IDH1 knockdown viability, ATP luminescence, 48 h; AID 686971;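 further: potency means the concentration at half of the fitted maximal effect; 0% = DMSO wells and -100% = cell-free medium wells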
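Cytotoxicity counter-line: IDH1KD HT-1080, 48 h, CellTiter-Glo. Curves classed by r2, magnitude and activity.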
HT1080NT lethal = kills 2HG-producing HT-1080-NT fibrosarcoma cells. HT-1080-NT fibrosarcoma viability, CellTiter-Glo ATP luminescence, 48 h. Potency, µM (series often up to 46.1 µM), for inactives: at the top dose activity, negative = less viability, hits mostly cytotoxic. 360,000 compounds, 1.6% hits;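 further: NT is the 2HG producing partner of a matched IDH1 knockdown line; potency means the concentration at half of the fitted maximal effect; 0% = DMSO-treated cells and -100% = media-only wells without cells; nearly all actives have a fitted effect of over 55% in size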
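Luminescent CellTiter-Glo readout after 48 hours of compound exposure at 37 degrees C defined viability of HT-1080-NT cells. Activity was normalized to DMSO wells and cell-free media wells; concentration-response curves were fitted and assigned curve classes.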
* hit, by the source's call; i = inactive; ? = inconclusive; / = no result shown. Unless noted, the call rests on the fitted dose curve; in most records, active means well fitted curve in the direction sought with a large enough effect; inconclusive means small, poorly fitted or top-dose-only effect, or another doubt; inactive means no such curve, though single readings can be large; an effect the other way counts as inactive or inconclusive. Unless noted, on the % scale 0 is the no-effect control and ±100 the full control effect.

SMILES | IL-1B inflam inh | TDP1 cell noCPT | ELG1 repair inh | TDP1 cell CPT | HT1080 IDH1KD tx | HT1080NT lethal
NC(=O)c1nnn(Cc2cc(Cl)c(C(=O)c3ccc(Cl)cc3)c(Cl)c2)c1N | -0.3 | 16.4µM* | / | 4.61µM* | 4.11µM* | 9.2µM*
CN=c1sc2ccccc2n1CC(O)COc1ccccc1 (stereo not drawn) | 0.0 | 18.4µM* | -11.1% | ? | -8.6% | 0.5%
CC(C)(C)OC(=O)CNC(=O)c1nc[nH]c1C(=O)N1CCNCC1 | 8.5 | 0.8% | 17.2% | -5.0% | 23.5% | 3.3%
CC(=O)Nc1ccc(NC(=O)c2c(C)c(-c3ccccc3)nc3ccccc23)cc1 | 18.9 | 0.4% | / | 1.5% | 6.7% | -1.6%
Cc1ccc(Cn2ccn(Cc3ccccc3F)c(=O)c2=O)cc1 | / | -27.4% | / | -11.4% | / | /
CN(Cc1ccncn1)C(=O)C1CCC(=O)N(Cc2cccc(C(F)(F)F)c2)C1 (stereo not drawn) | -4.2 | -8.6% | 6.2% | -13.6% | -1.7% | 23.5%
Cc1cccc(CN2C(=O)c3ccccc3Sc3ccc(C(=O)NC4CCCCC4)cc32)c1 | / | ? | / | -9.1% | / | /
COc1ccc(CC(=O)Oc2ccc(C)cc2Br)cc1OC | -3.9 | 0.7% | 4.6% | -18.4% | 0.4% | 2.1%
Cc1nc2c(c(C)nn2-c2ccccc2)c(C)c1CCC(=O)NCCc1ccccc1 | / | 20.6µM* | / | 20.6µM* | / | /
Cc1ccccc1Nc1nn2c(=O)c3ccc(C(=O)NCc4cccs4)cc3nc2s1 | / | 13µM* | / | 16.4µM* | / | /
CCCNC(=O)C1(C)CCN(C(=O)c2cc(C(C)(C)C)nn2C)C1 (stereo not drawn) | 23.1 | 1.6% | / | -7.2% | 18.7% | 0.5%
CCCCc1c(-c2ccccc2OC)ncn1CCc1cccc(F)c1 | -16.4 | 20.6µM* | / | 16.4µM* | 18.4µM* | 20.6µM*
COc1cc(NC(=O)CSc2ncnc3sc4c(c23)CCC(C)C4)c(C(=O)O)cc1OC (stereo not drawn) | 27.3 | -14.1% | 1.2% | -1.2% | -12.4% | -9.4%
Cc1ccccc1NCC(=O)Nc1cc(S(=O)(=O)N2CCCCC2)ccc1C | -24.7 | 20.6µM* | -12.1% | ? | 0.3% | 3.2%
CCOC(=O)c1sc2c(c1C)c(=O)n(Cc1ccccc1)c(=O)n2CCN(C)C | -18.9 | -23.8% | ? | ? | -20.6% | -13.3%
CN(C)CCN(C)C1CN(Cc2ccccc2)S(=O)(=O)C1 (stereo not drawn) | 0.7 | -0.1% | / | -2.4% | 21.0% | 5.9%
O=C(Cn1cnc2ccccc21)NC(c1ccccc1)c1ccccc1 | -16.9 | -33.5% | 4.1% | ? | ? | -20.4%
COc1ccc(CN2CCC(=O)N(CCO)CC2)cc1OC | 14.1 | -0.9% | 9.0% | -3.4% | 13.2% | 5.5%
Cc1ccccc1-c1cc2nc(NCCN3CCCC3)n(C)c(=O)c2s1 | -27.2 | ? | / | ? | ? | ?
NC(=O)C(c1ccc(Br)cc1)c1ccc(C(=O)c2ccccc2)cc1 (stereo not drawn) | -91.4* | 14.6µM* | ? | ? | ? | ?
O=C(/C=C/c1ccccc1Cl)NNC(=O)c1ccncc1 | -2.1 | -1.4% | 6.5% | 7.3% | -2.3% | 0.0%
CCOc1ccccc1CNC(=O)c1oc2ccc3c(c2c1C)C(=O)CC(C)(C)O3 | / | 13µM* | / | ? | / | /
